For 31 compounds, Potency results are on record in PubChem BioAssay (Tox21).

Values joined by “and” are separate entries in the source; they are usually repeats but may differ in a detail not shown here. Equal values may be shown once. Results filed as inconclusive are left out. Where a call stands in place of a potency, no number is given. Active and inactive are the calls of the source. The call rests on the fitted dose curve; in most records, active means well fitted inhibition curve with a large enough effect in the repeat runs; inconclusive means weak or mixed curves; inactive means no such curve, though single readings can be large or run the other way.
Potency means the concentration at half of the fitted maximal effect.

Sequence of Aromatase (Homo sapiens) (P11511 whole entry, looked up): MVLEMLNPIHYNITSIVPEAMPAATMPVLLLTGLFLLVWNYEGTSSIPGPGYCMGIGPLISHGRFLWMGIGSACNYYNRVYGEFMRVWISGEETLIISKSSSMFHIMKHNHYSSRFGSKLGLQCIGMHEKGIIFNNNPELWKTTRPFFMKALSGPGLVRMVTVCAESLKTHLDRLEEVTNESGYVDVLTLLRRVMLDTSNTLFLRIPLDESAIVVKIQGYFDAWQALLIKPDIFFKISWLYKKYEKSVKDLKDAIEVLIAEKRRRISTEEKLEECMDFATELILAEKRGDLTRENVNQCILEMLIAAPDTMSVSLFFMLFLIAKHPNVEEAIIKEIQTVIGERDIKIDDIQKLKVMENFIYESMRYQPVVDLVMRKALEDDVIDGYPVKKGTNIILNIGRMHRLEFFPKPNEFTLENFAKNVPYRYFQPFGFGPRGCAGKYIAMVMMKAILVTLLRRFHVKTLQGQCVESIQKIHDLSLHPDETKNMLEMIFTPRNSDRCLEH

This experiment concerns the target Aromatase (Homo sapiens) (UniProt P11511). In words: qHTS assay to identify aromatase inhibitors (AID 743083). Further: nearly all actives have a fitted effect of over 55% in size. Particulars: MCF-7 aro ERE, testosterone-driven ERE luciferase, 24 h; series mostly up to 70.3 µM. (In general: qHTS replaces the single test concentration by a dilution series.)
Consider `CC(COC(=O)c1ccccc1)OC(=O)c1ccccc1` (stereo unspecified), for which the Potency entry was “inactive”. Next, `O=C(Oc1ccccc1)c1cccc(C(=O)Oc2ccccc2)c1`: “inactive”. Take `CNC(=S)NN`: the Potency was 61.1 µM (active). Next, `CCCCCCCOC(=O)c1ccc(O)cc1`: 43.3 µM (active). With `O=C(Nc1ccc(Cl)cc1)Nc1ccc(Cl)c(C(F)(F)F)c1`, the Potency was 10.6 µM (active). Next, `O=C1OC(OC(=O)c2cccnc2Nc2cccc(C(F)(F)F)c2)c2ccccc21` (stereo unspecified): “inactive”. Consider `CCCCCCCC/C=C\CCCCCCCC(=O)NCc1ccc(O)c(OC)c1`, for which the Potency entry was “inactive”. Next, `O=Cc1ccc(F)cc1`: “inactive”. The entry for `Nc1ncnc2c1ncn2[C@@H]1O[C@H](COP(=O)(O)O)[C@@H](O)[C@H]1O` is “inactive”; for `C/C=C/C=N/NC(=O)c1ccncc1` it is “inactive”. The figure for `CCCCC(CC)COC(=O)c1ccc(O)cc1` (stereo unspecified) is 15.3 µM (active) and 19.3 µM (active); for `SCCCCCCCCS` it is “inactive”. Regarding `CC1=C(/C=C/C(C)=C/C=C/C(C)=C/C(=O)Nc2ccc(O)cc2)C(C)(C)CCC1`, the Potency was 13.3 µM (active) and 28 µM (active). Take `CCC(C)(C)c1cc(O)c(C(C)(C)CC)cc1O`: the Potency is 24.3 µM (active). In the case of `CCCCCCCCCCCCCC[n+]1ccccc1`, the Potency is 6.11 µM (active). The entry for `Clc1ccccc1CN1CCc2sccc2C1` is “inactive”; for `CC(C)(C)CC(C)(C)c1ccccc1O` it is 48.8 µM (active); for `Cc1nc(Nc2ncc(C(=O)Nc3c(C)cccc3Cl)s2)cc(N2CCN(CCO)CC2)n1` it is 1.33 µM (active). As for `O=C(O)CC(=O)O`, the Potency entry is “inactive”. Take `C=C(C)C(=O)OCCC[Si](Cl)(Cl)Cl`: the Potency result was “inactive”. The entry for `CCCCCCCCCCCCCCNCCO` is “inactive”; for `O=C1OC(=O)c2cccc3cccc1c23` it is “inactive”. Next, `c1cc2c3c(c1)ccc1cccc(c13)C2`: “inactive”; `Cc1cc2c(C(C)C)c(O)c(O)c(C=O)c2c(O)c1-c1c(C)cc2c(C(C)C)c(O)c(O)c(C=O)c2c1O`: 21.1 µM (active); `Cc1cccc(C)c1NC(=O)CN1CCN(CCCC(c2ccc(F)cc2)c2ccc(F)cc2)CC1`: “inactive”. Next, `CSc1c(Cl)c(Cl)c(Cl)c(Cl)c1Cl`: “inactive”; `C[C@H]1O[C@@H](O[C@H]2[C@@H](O)C[C@H](O[C@H]3[C@@H](O)C[C@H](O[C@H]4CC[C@@]5(C)[C@H](CC[C@@H]6[C@@H]5C[C@@H](O)[C@]5(C)[C@@H](C7=CC(=O)OC7)CC[C@]65O)C4)O[C@@H]3C)O[C@@H]2C)C[C@H](O)[C@@H]1O`: “inactive”. For `NCCCCCCNCCCCCCN`, the Potency entry is “inactive”. Next, `Clc1ccc(C(Cn2ccnc2)OCc2c(Cl)cccc2Cl)c(Cl)c1` (stereo unspecified): 10.1 µM (active); `S=C(SSSSSSC(=S)N1CCCCC1)N1CCCCC1`: 0.268 µM (active). The entry for `Oc1ccc(-c2ccc(O)cc2)cc1` is “inactive”.
